Out of some 190,000 compounds screened, about 4,100 (2.2%) were called active. What follows is part of a selection rich in actives, with near analogues and random picks from the rest. Values without a mark were called inactive.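 How the source made its calls: active means thallium flux slope and its plate-corrected score both differing from the plate sample mean at a set confidence after two filtering rounds, in either direction; inactive means the rest.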
molecular target: Solute carrier family 12 member 5 (Homo sapiens) (UniProt Q9H2X9); assay: modulation of human KCC2 ion transport – cell-based, HEK293 KCC2, FluoZin-2 fluorescence, MLSMR, primary screen (AID 1456); details: KCC2 cells, thallium flux FluoZin-2 fluorescence; at 10 µM;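 further: slope of fluorescence scaled to starting intensity during 10 to 20 s after thallium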
Sequence (Q9H2X9 whole entry, looked up): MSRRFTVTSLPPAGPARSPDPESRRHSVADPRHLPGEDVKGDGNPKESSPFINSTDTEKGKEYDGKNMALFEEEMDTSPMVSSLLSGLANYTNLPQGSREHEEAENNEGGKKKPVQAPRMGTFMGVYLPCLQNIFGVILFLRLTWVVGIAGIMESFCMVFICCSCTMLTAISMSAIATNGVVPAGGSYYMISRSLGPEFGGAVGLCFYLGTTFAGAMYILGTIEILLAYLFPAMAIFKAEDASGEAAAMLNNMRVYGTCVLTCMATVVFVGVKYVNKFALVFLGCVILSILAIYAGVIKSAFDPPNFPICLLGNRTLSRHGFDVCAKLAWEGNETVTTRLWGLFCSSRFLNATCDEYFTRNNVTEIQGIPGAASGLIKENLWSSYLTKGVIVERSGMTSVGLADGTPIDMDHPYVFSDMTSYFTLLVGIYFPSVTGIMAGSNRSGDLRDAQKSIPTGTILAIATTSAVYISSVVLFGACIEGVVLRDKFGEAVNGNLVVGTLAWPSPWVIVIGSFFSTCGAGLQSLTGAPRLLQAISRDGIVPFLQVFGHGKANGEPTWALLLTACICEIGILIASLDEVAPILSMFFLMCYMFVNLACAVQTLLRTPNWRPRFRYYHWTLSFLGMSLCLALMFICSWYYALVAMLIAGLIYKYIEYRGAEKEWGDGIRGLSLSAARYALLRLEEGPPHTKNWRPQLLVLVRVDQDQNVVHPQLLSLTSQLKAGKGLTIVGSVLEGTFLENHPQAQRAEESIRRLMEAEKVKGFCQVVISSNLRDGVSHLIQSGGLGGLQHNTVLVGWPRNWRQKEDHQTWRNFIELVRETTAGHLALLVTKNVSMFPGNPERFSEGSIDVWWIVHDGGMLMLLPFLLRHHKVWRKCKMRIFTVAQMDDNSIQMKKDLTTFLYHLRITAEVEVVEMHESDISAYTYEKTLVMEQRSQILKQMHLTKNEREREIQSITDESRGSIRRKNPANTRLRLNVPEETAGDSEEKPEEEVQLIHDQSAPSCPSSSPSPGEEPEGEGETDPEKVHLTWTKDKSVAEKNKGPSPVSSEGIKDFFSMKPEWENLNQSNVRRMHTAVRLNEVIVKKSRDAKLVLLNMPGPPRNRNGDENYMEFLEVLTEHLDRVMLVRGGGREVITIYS

Row | Compound | B-score of Tl+ flux slope (higher = more flux/activation; lower = inhibition)
1 | Cc1cc(C)cc(C(=O)NCC(=O)OCC(=O)N2CCCCC2)c1 | 1.11
2 | CCOCCn1c(-c2ccccc2)nc2ccccc21 | 0.025
3 | CN1CCN(c2ccc(S(=O)(=O)N3CCOCC3)cc2NC(=O)CCc2ccccc2)CC1 | 0.193
4 | Cc1ccccc1Cn1c2ccccc2c2cnn(CC(=O)NCc3ccco3)c(=O)c21 | -0.21
5 | O=C(Nc1ccc(Cl)cc1)Nc1ccc(C(=O)N2CCOCC2)cc1 | 0.868
6 | c1nnc2c3c4c(sc3ncn12)CCC4 | -0.0315
7 | NS(=O)(=O)c1ccc(NS(=O)(=O)/C=C/c2ccccc2)cc1 | 0.851
8 | CNC(=S)N/N=C/c1ccc(N2CCOCC2)s1 | 1.59
9 | O=C(Nc1ccn(Cc2ccccc2)n1)c1cccc(F)c1 | -4.17 (active)
10 | CCCCSc1[nH]c(=O)c(C(=O)OCC)cc1C#N | 13 (active)
11 | O=C(NC(=S)N1CCc2ccccc21)c1ccco1 | 23.3 (active)
12 | CCCCCC(=O)Nc1ccc(C(=O)N/N=C/c2ccc([N+](=O)[O-])cc2)cc1 | -0.55
13 | COc1cc(OC)c(OC)cc1/C=N/Nc1ncnc2c1[nH]c1ccc(C)cc12 | -1.07
14 | S=c1nc(C23CC4CC(CC(C4)C2)C3)nc2sccn12 | 2.46
15 | COc1ccc2[nH]c(=S)cc(C)c2c1 | 13.9 (active)
16 | CC1Cc2ccccc2N1S(=O)(=O)c1ccc(Cl)nc1 (stereo not given) | -1.44
17 | Cc1ccc(COc2ccc(C(=O)NN)cc2)cc1 | -0.198
18 | Cc1nnc(SCC(=O)N2CCc3ccccc3C2)s1 | 0.173
19 | CC(=O)c1cccc(S(=O)(=O)N2CCC(n3nnc4cc(F)ccc43)CC2)c1 | -0.212
20 | Cc1cc(C(=O)NNC(=S)Nc2ccccc2C)cs1 | 4.58 (active)
21 | O=C(Nc1nc(-c2ccncc2)cs1)C1COc2ccccc2O1 (stereo not given) | -0.139
22 | O=C(CSc1nnc2n1CCCN2)c1ccccc1 | -0.0921
23 | Cc1cc(C)cc(N(CC(=O)NCCSCc2ccco2)S(C)(=O)=O)c1 | -0.0202
24 | O=c1c(-c2ccc3c(c2)OCCO3)c(C(F)(F)F)oc2cc(O)cc(O)c12 | -2.89 (active)

Row | Compound | B-score of Tl+ flux slope (higher = more flux/activation; lower = inhibition)
25 | C(=N/Nc1cc(N2CCOCC2)nc(N2CCOCC2)n1)/c1ccccc1 | -0.154
26 | COC(=O)C1=C(C)N=C2SC(C)C(=O)N2C1/C=C/c1ccccc1 (stereo not given) | 0.122
27 | CC(=O)c1sc(NC(=O)c2ccc(C)cc2)nc1C | 0.0252
28 | COc1ccc(Cl)cc1CSc1ncn[nH]1 | -1.03
29 | S=c1[nH]nc(-c2ccco2)n1/N=C/c1ccccc1 | 4.67
30 | CCCNc1ncnc2sc(C)c(C)c12 | -0.897
31 | COc1ccc([N+](=O)[O-])cc1NC(=O)COC(=O)/C=C/c1ccco1 | -3.66 (active)
32 | C/C(Cc1ccccc1)=N\NC(=O)CNC(=O)c1ccc2c(c1)OCCO2 | 0.0985
33 | Cc1ccc(-n2[nH]c(C)c(/C=N/N3C(=O)c4cccc5cccc(c45)C3=O)c2=O)cc1 | 41.4 (active)
34 | CNC1(c2nnnn2-c2c(C)cccc2C)CCOC(C)(C)C1 (stereo not given) | -0.333
35 | CCC1=C/C(=C\c2ccc3c(c2)OCO3)C(=O)S1 | -8.87 (active)
36 | c1ccc(-c2nnc(SCc3nc4ccccc4[nH]3)o2)cc1 | -1.33
37 | NC(=O)NC(=O)CSc1nc2cc([N+](=O)[O-])ccc2n1-c1cccc(C(F)(F)F)c1 | 6.95 (active)
38 | CCc1ccc(CCC(=O)Nc2ccc(S(N)(=O)=O)cc2)o1 | 1.49
39 | Cc1nn(-c2ccccc2)c(=O)c2noc(C)c12 | -0.0422
40 | Cc1oc2nc(SCC(=O)Nc3ccc(S(N)(=O)=O)cc3)nc(NC(=O)c3ccccc3)c2c1C | 6.29 (active)
41 | O=S(=O)(NCCc1csc(-c2ccccc2)n1)c1cccnc1 | -0.711
42 | Cc1cccc(OCC(=O)Nc2ccccc2F)c1 | 0.917
43 | O=C(CS(=O)(=O)c1ccc(C(F)(F)F)cn1)NNC(=O)c1ccccc1 | -0.101
44 | O=C(Nc1ccn(Cc2ccccc2)n1)c1n[nH]c([N+](=O)[O-])c1Cl | -5.21
45 | COCCCNC(=O)c1ccc2c(c1)ncn2-c1ccccc1OC | -0.0358
46 | NCC(=O)c1cccc2ccc[n+]([O-])c12 | 1.34
47 | Cc1ccc(Cl)cc1-c1ccc(/C=N/n2cnnc2)o1 | 0.473
48 | CCOC(=O)c1c(C)[nH]c(C)c1C(=O)CSc1nc(N)cc(N)n1 | 6.26 (active)

Row | Compound | B-score of Tl+ flux slope (higher = more flux/activation; lower = inhibition)
49 | COc1ccc2nc(NC(=O)NC3CCCCC3)sc2c1 | -1.35
50 | CC1=C(C(N)=O)C(c2ccc3c(c2)OCO3)n2nc(-c3cccc(C)c3)nc2N1 (stereo not given) | -0.546
51 | CCC1(C)Cc2c(sc3nc4n(c(=O)c23)CCCS4)CO1 (stereo not given) | -0.0542
52 | Cc1cccc(C(=O)OCC(=O)NCC(C)C)c1O | -0.558
53 | CNC(=O)/C(=C\C=C\c1ccccc1)NC(=O)c1ccc([N+](=O)[O-])cc1 | -6.01 (active)
54 | CN(C)S(=O)(=O)c1cccc(NC(=S)N/N=C/C(=O)c2ccccc2)c1 | 6.68 (active)
55 | Cn1c(=O)c2c(nc(NCc3ccccc3)n2CC(N)=O)n(C)c1=O | 0.178
56 | Cc1onc(-c2ccccc2)c1C(=O)NNC(=S)NC(=O)c1ccc(F)cc1 | 8.51 (active)
57 | C/C(=N/NC(=O)c1ccc(Br)o1)c1ccc(C)o1 | 2.02
58 | COc1cccc2sc(Nc3nc(C)c(C(C)=O)s3)nc12 | 16.2 (active)
59 | CCC(C)[C@@H](C(=O)N1CCNCC1)n1cc(CCCCN)nn1 (stereo not given in full) | 0.0703
60 | CCOC(=O)N/N=C1\CC(C)S(=O)(=O)c2ccc(Cl)cc21 (stereo not given) | -0.00493
61 | O=C(CSc1nnc(SCc2ccc(F)cc2)s1)Nc1ccc(C(=O)O)cc1 | -2.12
62 | C=CCn1c(=S)[nH]c2scc(-c3ccco3)c2c1=O | 111 (active)
63 | CCCCCCCC(=O)OC(CN1CCCCCC1)CN1CCCC1=O (stereo not given) | -0.767
64 | CCOC(=O)C1=C(C)NC(=O)N(C(C)=O)C1c1ccc(Cl)cc1 (stereo not given) | -1.98
65 | CCOC(=O)N1CCN(c2c(NCCN3CCN(c4ccccc4F)CC3)c(=O)c2=O)CC1 | 0.85
66 | Cc1cc(C)nc(SCc2cn3c(C)cc(C)nc3n2)n1 | -0.647
67 | O=S(=O)(NCc1ccco1)c1cnc(Cl)c(Cl)c1 | -2.3
68 | Cc1ccc(C(=O)Nc2nc(N)n(-c3ccccc3)n2)cc1 | 0.00295
69 | O=C(O)C(NS(=O)(=O)c1cccc2nsnc12)c1ccccc1 (stereo not given) | 0.0778
70 | COc1ccc(/C=N/n2nnnc2N)cc1OC | 0.513
71 | O=C(NNc1cc(Cl)cc(Cl)c1)c1c(F)cccc1Cl | -0.755
72 | S=C(NCCc1ccccc1)N1CCn2cccc2C1c1ccncc1 (stereo not given) | -2.41

Row | Compound | B-score of Tl+ flux slope (higher = more flux/activation; lower = inhibition)
73 | CC1(C)CC(CNCCC(c2ccc(F)cc2)c2ccco2)CCO1 (stereo not given) | -2.25
74 | COc1cccc(NC(=O)CN(C)CC(=O)Nc2ccc3c(c2)CCC3)c1 | -0.353
75 | Cc1ccc(OCC(=O)N2CCN(C(=O)c3cccnc3)CC2)cc1 | 2.71 (active)
76 | O=C(CCCOc1ccc(Cl)cc1Cl)NNC(=O)C1CCC1 | -0.669
77 | CC(=O)c1sc(NC(=O)CCCOc2ccccc2C)nc1C | 0.355
78 | Cc1nc2ccccc2n1CC(=O)N/N=C/c1cccnc1 | 0.307
79 | Cn1c(CCC(=O)Nc2ccccc2F)nnc1SCC(=O)Nc1ccccc1Cl | -0.846
80 | NS(=O)(=O)c1ccc(NC(=S)Nc2ccc(Br)c(Cl)c2)cc1 | 0.559
81 | CCOC(=O)c1cc(C#N)c(N2CCCCC2)nc1-c1ccccc1 | 0.496
82 | O=C(COC(=O)c1ccccc1C(=O)c1ccccc1)c1ccco1 | -0.42
83 | CCOC(=O)C(=Cc1ccccc1OC)C(=O)OCC | -0.438
84 | CC(/C=C/c1ccco1)=N/NC(=O)C1COc2ccccc2O1 (stereo not given) | 0.221
85 | CCn1c(SCC(=O)N/N=C/c2ccccc2OCC(=O)O)nnc1-c1ccc(C(C)(C)C)cc1 | -0.932
86 | CN(c1ccccc1)c1ccc(/C=c2\s/c(=C(/C#N)C(=O)C(C)(C)C)n(Cc3ccco3)c2=O)cc1 | 0.174
87 | CC(=O)NC(=S)Nc1ccc(NC(=S)NC(=O)c2ccc([N+](=O)[O-])cc2)cc1 | 0.484
88 | CC(C)=NN1C(=O)c2ccccc2NC1(C)C | 0.347
89 | NNC(=O)c1cccc(COCC(F)(F)C(F)F)c1 | -0.618
90 | COc1ccc(CCNS(=O)(=O)c2cccc3cccnc23)cc1OC | -0.941
91 | O=C(Nc1cccc(C(F)(F)F)c1)c1ccc(N2CCNCC2)c([N+](=O)[O-])c1 | 1.31
92 | C/C(=N\NC(=S)NC1CCCCC1)c1ccc(C)o1 | 13.6 (active)
93 | Cc1ccccc1-c1n[nH]c(=S)n1/N=C/c1ccc(-c2ccccc2Br)o1 | 5.28 (active)
94 | O=C(CC1C(=O)NCCN1Cc1ccc(-c2ccccc2)cc1)NCC1CCOCC1 (stereo not given) | 0.966
95 | CCOC(=O)c1ccc(N=C2SC(C(=O)NC)CC(=O)N2CCc2ccccc2)cc1 (stereo not given) | 0.234
